The experiment in a line: cell-free HIV fusion peptide-binding blockers – biochemical, uHTS, fluorescence dequenching, primary screen (AID 1986). The conditions noted are these: 30 min, stronger effect = higher value.
Setting [1] is: measured here: repeat confirmation average inhibition, at 18.6 µM.

Screen size: about 290,000 compounds; about 890 (0.31%) were called active. Rule as the data show it: active = inhibition mostly above about 52% (no sharp cut-off); inactive = mostly below about 76%. Shown is part of a subset that was picked to be rich in actives.

The inhibition is the relative decrease from the control value, in per cent. Turning to `COc1ccc(Cc2nc3ccc(C(=O)N(C)CCc4cnn(C)c4)cc3o2)cc1OC`, under “at 20 µM”, the inhibition was 0.7% (inactive). Turning to `Cc1ccc2c(nc3s/c(=C/c4cccs4)c(=O)n32)c1C`, the inhibition (at 20 µM) is -1.1% (inactive).

As to `CCOC(=O)c1sc(NC(=O)c2cc3n(n2)C(C(F)(F)F)CC(c2ccccc2)N3)c(C(=O)OCC)c1C` (stereo unspecified), the inhibition (at 20 µM) is 0.6% (inactive). Consider `N#C/C(=C/c1ccc(OCc2ccc(C(=O)O)cc2)c(Br)c1)c1cccc(F)c1`, for which the inhibition (at 20 µM) was 87.9% (active).

As to `Cc1cc(-c2csc(N)n2)c(C)n1Cc1ccco1`, the inhibition (at 20 µM) is 46.3% (inactive).

Take `Nc1nnc(CC(=O)N/N=C\c2cc([N+](=O)[O-])ccc2O)s1`: for the setting “at 20 µM”, the inhibition is 15.7% (inactive). Turning to `N#C/C(=C/c1ccc(-c2cc(C(=O)O)cc(C(=O)O)c2)o1)c1nc2ccccc2s1`, the inhibition (at 20 µM) was 92.9% (active). In the case of `CCc1ccccc1N(C(=O)CCC(=O)Nc1cc(C)on1)C(C(=O)NC1CCCC1)c1ccco1` (stereo unspecified), the inhibition (at 20 µM) is 0.8% (inactive). Regarding `O=C(O)c1cc(-c2ccc(/C=C3\NC(=O)N(c4ccccc4)C3=O)o2)ccc1Cl`, the inhibition (at 20 µM) was 32.2% (inactive). On the same count and under the same terms, the figure for `CCN(CC)c1ccc(-c2nc3cnccc3n2C)cc1` is 0.4% (inactive); for `COc1cc(/C=C2\C(=O)NN(c3ccc(C)cc3)C2=O)cc([N+](=O)[O-])c1O` it is 38% (inactive); for `Cc1cc2nc(-c3ccc(SCc4ccc(C#N)cc4)nc3)[nH]c2cc1C` it is 8.6% (inactive). `O=c1c(Cl)c2oc3ccccc3nc-2c2ccccc12`: the inhibition (at 20 µM) is 50.8% (active). As to `Cc1ccc(N2NC(=O)/C(=C/c3ccc(-c4ccc(Cl)c(C(=O)O)c4)o3)C2=O)cc1`, where the note is “at 20 µM”, the inhibition was 29.4% (inactive). In the case of `O=[N+]([O-])c1ccc(N2N=C(c3ccccc3)CC2c2ccccc2O)cc1` (stereo unspecified), where the note is “at 20 µM”, the inhibition is 38.9% (inactive).

On to `O=C(NCC1CCCO1)c1ccc(CNS(=O)(=O)c2cccc(Cl)c2)cc1` (stereo unspecified), for which the inhibition (at 20 µM) was -0.3% (inactive). In the case of `N#C/C(=N\Nc1ccc(S(=O)(=O)N2CCCCCC2)cc1)C(N)=S`, for the setting “at 20 µM”, the inhibition is 9.5% (inactive). For the compound `Cn1cc(/C=C2\SC(=S)N(NC(=O)c3cccc(Cl)c3)C2=O)c2ccccc21`, the inhibition (at 20 µM) was 69.3% (active). As for `Oc1ccc2nnc3c(Br)cnn3c2c1`, the inhibition is 82.2% (active) (at 20 µM) and 59.6% under setting [1]. On to `Oc1ccc(C=Nc2ccc(N3CCOCC3)cc2)c(O)c1`, for which the inhibition (at 20 µM) is 6.1% (inactive). Regarding `CCCNC(=O)Cn1c(=O)/c(=C\c2ccc(-c3cccc([N+](=O)[O-])c3)o2)s/c1=C\C(=O)C(C)(C)C`, the inhibition (at 20 µM) is 23.1% (inactive). Consider `O=c1[nH]c(C2CCN(S(=O)(=O)c3ccc(S(=O)(=O)NC4CC4)cc3)CC2)nc2c1nnn2Cc1ccccc1`, for which the inhibition (at 20 µM) was -0.4% (inactive). Still for that read-out and setting: the figure for `N=C1/C(=C/c2coc3ccccc3c2=O)C(=O)N=C2SC(c3ccco3)=NN12` is 114% (active). For the compound `COCCCn1c(=O)/c(=C\c2ccccc2OC(F)F)s/c1=C(/C#N)C(=O)NC(C)C`, the inhibition is 75.2% (inactive) (at 20 µM) and 5.3% under setting [1]. For the compound `CC1=N/C(=C/c2ccco2)C(=O)O1`, the inhibition (at 20 µM) is 41.7% (inactive). Consider `Oc1cccc2ccc(/C=C/c3ccccc3Br)nc12`, for which, under “at 20 µM”, the inhibition was 0.6% (inactive).

`Cc1c(N=C2N=C(NC(=O)c3cccs3)c3ccccc32)c(=O)n(-c2ccccc2)n1C`: where the note is “at 20 µM”, the inhibition was 75.3% (active). As for `COC(=O)c1c(C(=O)NCc2ccccc2)ncn1CC(O)COc1ccccc1` (stereo unspecified), the inhibition (at 20 µM) was -0.4% (inactive). For `CC(=O)Nc1ccc(NS(=O)(=O)c2cc([N+](=O)[O-])ccc2C)cc1`, the inhibition (at 20 µM) was 0.5% (inactive).

As to `CCN(CC)c1ccc2cc(C(N)=O)/c(=N\NC(=O)c3ccncc3)oc2c1`, the inhibition is 97.7% (active) (at 20 µM) and 54.3% under setting [1]. Consider `CCOC(=O)C1Nc2ccc(Br)cc2C2C=CCC12` (stereo unspecified), for which, for the setting “at 20 µM”, the inhibition is 34.6% (inactive). As to `CCOc1cc(/C=N/NC(=O)CN2CCCCC2)ccc1OCc1ccc(Cl)cc1`, the inhibition (at 20 µM) was -0.7% (inactive). For the compound `CCN1C(=O)/C(=C/N2CCc3ccccc32)SC1=S`, the inhibition is, setting by setting: (at 20 µM) 112% (active); under setting [1], 63%.

As for `O=C(O)c1ccc(COc2ccccc2/C=C2\NC(=O)N(Cc3ccc(F)cc3)C2=O)cc1`, the inhibition (at 20 µM) is 37.2% (inactive). Same read-out and setting: the figure for `CN(CC(=O)Nc1ccc(F)c(F)c1F)c1ncnc2sccc12` is 0.3% (inactive); for `Cc1ccc(CN2CCC(n3nccc3NC(=O)C3CCOC3)CC2)cc1C` (stereo unspecified) it is -0.8% (inactive); for `CCn1cnc2scc(-c3ccc(OC)cc3)c2c1=O` it is 2% (inactive). In the case of `CCOC(=O)/C(=C\C=C1/Sc2ccccc2N1CC)C(C)=O`, the inhibition (at 20 µM) is 150% (inactive). Consider `COc1ccc2c(/C=C/c3cc[n+](C)cc3)c[nH]c2c1`, for which the inhibition (at 20 µM) was 6.5% (inactive). Regarding `COC1OC(COC(=O)c2ccccc2)C(OC(=O)c2ccccc2)C1OC(=O)c1ccccc1` (stereo unspecified), the inhibition (at 20 µM) was -0.6% (inactive). As to `Cc1c(C(=O)Nc2ccccc2)cn2c(nc3ccccc32)c1C#N`, under “at 20 µM”, the inhibition is 3.1% (inactive). With `N[C@@H](Cc1cc(I)c(Oc2ccc(O)c(I)c2)c(I)c1)C(=O)O`, where the note is “at 20 µM”, the inhibition is 30.3% (inactive). On the same count and under the same terms, the figure for `CC(=O)CSc1ccc(-c2nc3cc(C)c(C)cc3[nH]2)cn1` is 0.7% (inactive).

For `CN(C)/C=C1/C=C(C=O)OC1=O`, the inhibition (at 20 µM) was -0.5% (inactive).

`O=C(O)C1Nc2c(O)cc(Cl)c([N+](=O)[O-])c2C2C=CCC12` (stereo unspecified): the inhibition reads like this: (at 20 µM) 66.8% (inactive); under setting [1], 41%. With `N#C/C(=C/c1ccc(-c2ccccc2)o1)c1nc(-c2cccs2)cs1`, where the note is “at 20 µM”, the inhibition is 62.6% (active).

These data come from PubChem BioAssay AID1986 (Sanford-Burnham Center for Chemical Genomics, 2009).
